Screening data: PubChem BioAssay, National Center for Advancing Translational Sciences (NCATS)
PTHR1 agonist – agonists of human PTHR1 parathyroid hormone receptor; HEK293 GP2 PTHR1 cells, GloSensor cAMP luminescence, 1 h; Potency, µM (titrated, usually from 115 µM), for the others: at the top dose activation, actives largely listed as activators; 410,000 tested, 0.075% active; AID 743266; note: nearly all actives have a fitted effect of over 55% in size
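HEK-293-derived GP2 cells expressing PTHR1 and a GloSensor cAMP reporter, 3,000/well, plated overnight, given luciferin plus IBMX (each 0.5 mM as added) for 1 h at 37 °C, then compound for 1 h at 37 °C. Luminescence was read after 15 min at room temperature.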
GLP-1R inv ag – GLP-1 receptor (human) inverse agonism; HEK293 GLP-1R CRE-luciferase, luminescence, 24 h; GLP-1R form is constitutively active; Potency, µM (series often up to 38.3 µM), without a hit: top-dose activity change, negative = inhibition, hits mostly inhibitors; 410,000 tested, 1.6% active; AID 624417; note: % is set by controls: 0 for no effect and ±100 for the full control effect; nearly all actives have a fitted effect of over 55% in size
Target sequence (P43220 whole entry, looked up): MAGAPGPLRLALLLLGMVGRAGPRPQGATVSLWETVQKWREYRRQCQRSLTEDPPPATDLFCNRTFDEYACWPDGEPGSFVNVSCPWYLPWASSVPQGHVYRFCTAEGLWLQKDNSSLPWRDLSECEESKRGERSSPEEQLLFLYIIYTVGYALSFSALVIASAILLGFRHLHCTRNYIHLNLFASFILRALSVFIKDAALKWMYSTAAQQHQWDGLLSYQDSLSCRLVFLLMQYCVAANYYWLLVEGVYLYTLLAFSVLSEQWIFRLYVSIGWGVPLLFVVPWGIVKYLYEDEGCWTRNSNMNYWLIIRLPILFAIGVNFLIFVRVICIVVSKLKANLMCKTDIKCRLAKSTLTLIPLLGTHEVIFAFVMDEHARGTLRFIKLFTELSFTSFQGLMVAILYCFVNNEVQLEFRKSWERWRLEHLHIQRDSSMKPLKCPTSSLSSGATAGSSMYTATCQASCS
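qHTS in 1536-well format: reporter HEK293 cells expressing constitutive GLP-1R activity in DMEM + 10% Nu serum, 24 hr with compounds at 37 deg C, luminescence read after 12 min with detection reagent.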
GLP1R cytotox – cytotoxicity counter-screen for GLP-1 receptor inverse agonists; HEK293 cAMP-luciferase reporter cells, luminescence, 24 h; Potency, µM (titrated, usually from 38.3 µM), inactives show at the highest dose activity change, negative = inhibition, most hits filed as inhibitors; 410,000 tested, 0.13% active;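 note: loss of luciferase light is scored as toxicity; % is set by controls: 0 for no effect and ±100 for the full control effect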
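Step one: seed cells (200 cells/uL, DMEM with 10% Nu serum, 1% pen-strep). Step two: 12-hour incubation at 37 deg C. Step three: pin 23 nL compound, incubate 24 hr. Step four: add luciferase reagent, read luminescence 12 min later.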
GLP-1R agonist – GLP-1 receptor (human) agonism; P43220; HEK293 GLP-1R CRE-luciferase, luminescence, 4-6 h; cells express a hypersensitive GLP-1R form; Potency, µM (highest dose often 45.6 µM), without a hit: top-dose activation, hits mostly activators; 380,000 tested, 0.007% active; note: % of control where 0% means no effect
Starred values were filed as active, the others as inactive; [ ] = another dose, or the depositor's remark. Shown are actives, neighbours in structure and some others; about 1.7% of the full set was active somewhere. Calls come from the whole dose curve; as a rule, active = well fitted curve in the direction sought with a large enough effect; inconclusive = small, poorly fitted or top-dose-only effect, or another doubt; inactive = no such curve, though single readings can be large; an effect the other way counts as inactive or inconclusive. Potency is the fitted concentration of half-maximal effect.

Results for COc1ccc(-c2nn(-c3ccccc3)cc2/C=N/O)cc1OC ?
PTHR1 agonist: -26%; GLP-1R inv ag: inconclusive; GLP1R cytotox: 1%; GLP-1R agonist: 9%

What do the screens show for `COc1ccccc1N(C(=O)CCl)c1cn(C(C)=O)c2ccccc12`?
PTHR1 agonist: -28%; GLP-1R inv ag: 3.2µM*; GLP1R cytotox: inconclusive; GLP-1R agonist: -7%

What do the screens show for `O=C(O)c1ccc(NCc2cccnc2)c([N+](=O)[O-])c1`?
PTHR1 agonist: inconclusive; GLP-1R inv ag: 6%; GLP1R cytotox: -16%; GLP-1R agonist: -3%

Results for Nc1nnc(CSCc2ccc(F)cc2)s1 ?
PTHR1 agonist: inactive; GLP-1R inv ag: 3%; GLP1R cytotox: -8%; GLP-1R agonist: 5%

What do the screens show for `Cc1ccc(C23CC4CC(CC(NC(=O)N5CCN(C)CC5)(C4)C2)C3)cc1`?
PTHR1 agonist: inactive; GLP-1R inv ag: inconclusive; GLP1R cytotox: -2%; GLP-1R agonist: -3%

How did S=c1nc2ccccc2c2nc(-c3ccccc3)[nH]n12 do in these assays?
PTHR1 agonist: inactive; GLP-1R inv ag: inconclusive; GLP1R cytotox: 0.89µM*; GLP-1R agonist: -3%

Results for COc1cccc(NC(=O)CN(C)C(=O)c2cc(-c3ccc(F)cc3)nc3ccccc23)c1 ?
PTHR1 agonist: -37%; GLP-1R inv ag: 7.1µM*; GLP1R cytotox: inconclusive; GLP-1R agonist: -20%

Results for Cc1nc(Nc2ccccc2F)c2oc3ccccc3c2n1 ?
PTHR1 agonist: 0%; GLP-1R inv ag: 53%; GLP1R cytotox: 7%; GLP-1R agonist: 19%

What do the screens show for `CC(C)c1ccc(NC(=O)N2CCN(c3ccc(Cl)c(Cl)c3)CC2)cc1`?
PTHR1 agonist: -90%; GLP-1R inv ag: 7.9µM*; GLP1R cytotox: -23%

What do the screens show for `O=C1[C@H]2[C@@H](C3CC3)N3C(=O)CN(Cc4ccccn4)C(=O)[C@@]3(Cc3ccccc3)[C@H]2C(=O)N1c1ccccc1`?
PTHR1 agonist: -20%; GLP-1R inv ag: 2%; GLP1R cytotox: 0%; GLP-1R agonist: -1%

Results for CC(C)CCn1c(SCc2ccc(F)cc2Cl)nc2ccsc2c1=O ?
PTHR1 agonist: 0%; GLP-1R inv ag: 3%; GLP1R cytotox: 8%

How did Cc1ccc(C)c(C(C)NC(=S)NC2CCCCC2)c1 (configuration not stated) do in these assays?
PTHR1 agonist: -8%; GLP-1R inv ag: 2.8µM*; GLP1R cytotox: -25%; GLP-1R agonist: 1%

How did Cc1ccccc1NC(NC(=O)c1cccs1)C(Cl)(Cl)Cl (configuration not stated) do in these assays?
PTHR1 agonist: -25%[57.5 µM]; GLP-1R inv ag: 7.9µM*; GLP1R cytotox: -7%; GLP-1R agonist: -13%

Results for CS(=O)(=O)N1CCc2cc(C(=O)N3CCCC3)ccc21 ?
PTHR1 agonist: -22%; GLP-1R inv ag: 5%; GLP1R cytotox: -4%; GLP-1R agonist: 8%

Results for CCCC(=O)Nc1nnc(SCC)s1 ?
PTHR1 agonist: -15%; GLP-1R inv ag: 2%; GLP1R cytotox: 2%; GLP-1R agonist: 1%

How did C[C@@H]1O[C@@]2(CS1)CN1CCC2CC1 do in these assays?
GLP-1R agonist: -2%

How did Cc1ccc(Cn2c(/C=C/c3ccco3)nc3ccccc32)cc1 do in these assays?
PTHR1 agonist: -27%; GLP-1R inv ag: 11µM*; GLP1R cytotox: -11%; GLP-1R agonist: 7%

How did CCc1nc2ccc(C(=O)N(C)CC(=O)Nc3ccc(Cl)c(C(F)(F)F)c3)cc2nc1CC do in these assays?
PTHR1 agonist: -93%; GLP-1R inv ag: 8.9µM*; GLP1R cytotox: inconclusive; GLP-1R agonist: -24%

What do the screens show for `COc1ccc(NC(=O)c2c(NCc3ccc(C)o3)sc3c2CCCCC3)c(OC)c1`?
PTHR1 agonist: inactive; GLP-1R inv ag: inconclusive; GLP1R cytotox: -20%

What do the screens show for `CCn1nccc1C(=O)Nc1ccc(C(=O)OC(C)C)cc1`?
PTHR1 agonist: -18%; GLP-1R inv ag: inconclusive; GLP1R cytotox: 2%; GLP-1R agonist: 17%

What do the screens show for `O=C(O)c1ccccc1C(=O)OCC1CCC(=NO)CC1` (configuration not stated)?
PTHR1 agonist: inactive; GLP-1R inv ag: 2%; GLP1R cytotox: -2%; GLP-1R agonist: -1%

How did C=CCNC(=S)NN=C1CCCCCCC1 do in these assays?
PTHR1 agonist: -4%; GLP-1R inv ag: 3.5µM*; GLP1R cytotox: inconclusive; GLP-1R agonist: 14%
